Measured values: PubChem BioAssay (NCATS)
Inconclusive results are not listed. A call without a number means that no potency is given here. Some compounds were tested as several samples or in several runs, with calls that do not always agree. The source made the active and inactive calls. Unless noted, the call rests on the fitted dose curve; in most records, active means well fitted curve in the direction sought with a large enough effect; inconclusive means small, poorly fitted or top-dose-only effect, or another doubt; inactive means no such curve, though single readings can be large; an effect the other way counts as inactive or inconclusive.

Molecular target: Guanine nucleotide-binding protein G(i) subunit alpha-1 (Homo sapiens) (UniProt P63096)
Experiment: qHTS Assay for Inhibitors of RGS12 GoLoco Motif Activity (Green Fluorophore) (AID 879);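 further: negative values mean loss of peptide binding seen as reduced polarization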
Settings: Galphai1/FITC-RGS12 GoLoco peptide, fluorescence polarization; series mostly up to 57.1 µM
Procedure, shortened: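 A drop in FITC polarization marked displacement of the FITC-tagged RGS12 GoLoco peptide (10 nM) from Gαi1 (50 nM). Compounds were incubated 10 min at room temperature in Tris pH 7.5 buffer containing 150 mM NaCl, 0.1 mM GDP and 0.05% NP40; unlabeled peptide titration served as control.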

Chain of Guanine nucleotide-binding protein G(i) subunit alpha-1 (Homo sapiens) (P63096 whole entry, looked up): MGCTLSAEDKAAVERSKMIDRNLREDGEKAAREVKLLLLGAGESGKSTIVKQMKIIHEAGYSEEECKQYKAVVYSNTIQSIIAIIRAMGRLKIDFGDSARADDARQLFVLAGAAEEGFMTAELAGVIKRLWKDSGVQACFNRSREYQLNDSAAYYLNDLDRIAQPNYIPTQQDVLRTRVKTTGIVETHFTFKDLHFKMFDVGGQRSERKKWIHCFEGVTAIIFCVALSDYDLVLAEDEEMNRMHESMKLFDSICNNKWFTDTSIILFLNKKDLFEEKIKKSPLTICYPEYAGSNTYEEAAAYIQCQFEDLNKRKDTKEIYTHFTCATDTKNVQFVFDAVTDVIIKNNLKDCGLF

Structure (SMILES)	outcome
N[C@@H]1C[C@H]1c1ccccc1	inactive
Cc1ccc(S(=O)(=O)N[C@@H](CCCCN)C(=O)CCl)cc1	inactive
NCC(CC(=O)O)c1ccc(Cl)cc1 (configuration not stated)	inactive
CCCN1CCC[C@@H]2Cc3nc(N)ncc3C[C@H]21	inactive
c1ccc(C2CC2)c(OCC2=NCCN2)c1	inactive

Molecular target: Cytochrome P450 2C9 (Homo sapiens) (UniProt P11712)
Experiment: qHTS Assay for Inhibitors and Substrates of Cytochrome P450 2C9 (AID 883); further: nearly all actives have a fitted effect of over 60% in size; further: potency means the concentration at half of the fitted maximal effect
Settings: recombinant CYP2C9, luciferin-H luminescence, 60 min; series mostly up to 57.1 µM
Procedure, shortened: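 Human CYP2C9 (10nM) with Luciferin-H at 100uM (its KM) in 25mM KPO4; compound preincubated 10 min at 37C, then NADPH regeneration for 60 min at 37C. Luciferin read by luminescence after detection reagent; normalized to 57uM sulphaphenazole as full inhibition.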

Chain of Cytochrome P450 2C9 (Homo sapiens) (P11712 whole entry, looked up): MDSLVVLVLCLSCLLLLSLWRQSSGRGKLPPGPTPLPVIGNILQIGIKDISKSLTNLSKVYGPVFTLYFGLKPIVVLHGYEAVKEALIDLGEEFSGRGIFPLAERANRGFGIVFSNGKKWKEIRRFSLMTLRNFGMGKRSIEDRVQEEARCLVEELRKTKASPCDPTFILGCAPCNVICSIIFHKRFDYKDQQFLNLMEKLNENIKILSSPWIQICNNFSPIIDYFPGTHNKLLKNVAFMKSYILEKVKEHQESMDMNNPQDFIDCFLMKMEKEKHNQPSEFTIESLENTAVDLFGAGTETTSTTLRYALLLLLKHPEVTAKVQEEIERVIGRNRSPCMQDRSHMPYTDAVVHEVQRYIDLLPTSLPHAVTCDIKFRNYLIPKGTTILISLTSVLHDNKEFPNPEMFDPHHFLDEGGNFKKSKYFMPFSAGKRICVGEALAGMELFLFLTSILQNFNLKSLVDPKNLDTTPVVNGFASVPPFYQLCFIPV

Structure (SMILES)	Potency
COc1cc2c(c(OC)c1OC)-c1ccc(OC)c(=O)cc1[C@@H](NC(C)=O)CC2	3.16 µM (active)
CCCN(CCC)CCc1cccc2c1CC(=O)N2	inactive
COc1ccc(Cc2nccc3cc(OC)c(OC)cc23)cc1OC	12.6 µM (active)

Molecular target: Cytochrome P450 3A4 (Homo sapiens) (UniProt P08684)
Experiment: qHTS Assay for Inhibitors and Substrates of Cytochrome P450 3A4 (AID 884); further: nearly all actives have a fitted effect of over 50% in size; further: potency means the concentration at half of the fitted maximal effect
Settings: recombinant CYP3A4, Luciferin-PPXE luminescence; series mostly up to 57.1 µM
Procedure, shortened: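 Luminescent readout of luciferin produced by CYP3A4 (20 nM) dealkylation of Luciferin-PPXE, 25 uM (its KM). NADPH-driven reaction ran 60 min at RT after 10 min compound preincubation; data scaled to 57 uM ketoconazole as 100% inhibition.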

Chain of Cytochrome P450 3A4 (Homo sapiens) (P08684 whole entry, looked up): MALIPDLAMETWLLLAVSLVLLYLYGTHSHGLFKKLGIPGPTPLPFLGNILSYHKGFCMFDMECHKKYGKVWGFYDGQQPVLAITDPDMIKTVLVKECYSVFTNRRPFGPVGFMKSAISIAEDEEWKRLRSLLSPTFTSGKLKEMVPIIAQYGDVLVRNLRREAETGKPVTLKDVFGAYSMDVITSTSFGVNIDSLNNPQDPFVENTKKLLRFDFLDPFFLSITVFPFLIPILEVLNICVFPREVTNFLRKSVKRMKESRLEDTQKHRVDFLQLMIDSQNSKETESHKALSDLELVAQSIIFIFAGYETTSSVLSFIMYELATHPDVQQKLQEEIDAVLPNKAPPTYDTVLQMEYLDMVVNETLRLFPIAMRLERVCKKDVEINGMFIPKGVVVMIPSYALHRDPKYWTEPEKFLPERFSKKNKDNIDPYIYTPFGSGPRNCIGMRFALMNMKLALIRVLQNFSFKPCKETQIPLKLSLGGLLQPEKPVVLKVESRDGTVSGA

Structure (SMILES)	Potency
NCCc1cc(O)c(O)cc1O	inactive
CC(C)=CC1C(C(=O)OCc2cccc(Oc3ccccc3)c2)C1(C)C (configuration not stated)	inactive
Cc1cc(SCc2sc(-c3ccc(C(F)(F)F)c(F)c3)nc2C)ccc1OCC(=O)O	7.94 µM (active)
O=C(O)c1ccc2[nH]cc(CCCCN3CC=C(c4ccccc4)CC3)c2c1	inactive
COc1ccc(C(CN(C)C)C2(O)CCCCC2)cc1 (configuration not stated)	inactive
CC(CCc1ccccc1)NC(C)C(O)c1ccc(O)cc1 (configuration not stated)	inactive
O=[N+]([O-])c1cc([As](=O)(O)O)ccc1O	inactive
CCC1(C2=NCCN2)Cc2ccccc2O1 (configuration not stated)	inactive
CC(=O)Nc1cc([As](=O)(O)O)ccc1O	inactive
CC[N+]1(C)CCCC(OC(=O)C(O)(c2ccccc2)c2ccccc2)C1 (configuration not stated)	inactive

Molecular target: Cytochrome P450 3A4 (Homo sapiens) (UniProt P08684)
Experiment: qHTS Assay for Activators of Cytochrome P450 3A4 (AID 885); further: nearly all actives have a fitted effect of over 65% in size
Settings: recombinant CYP3A4, Luciferin-PPXE luminescence, 60 min; series mostly up to 57.1 µM
Procedure, shortened: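 CYP3A4 activity: Luciferin-PPXE O-dealkylation, 25uM substrate, 200mM KPO4, RT throughout. Read-out is luciferase luminescence; higher values reflect activation.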

Structure (SMILES)	outcome
CC(C)(C)NCC(O)c1cc(Cl)c(N)c(Cl)c1 (configuration not stated)	inactive
Cc1cc(SCc2sc(-c3ccc(C(F)(F)F)c(F)c3)nc2C)ccc1OCC(=O)O	inactive
CC(C)CC(N(C)C)C1(c2ccc(Cl)cc2)CCC1 (configuration not stated)	inactive
CCC1C(=O)OCC1Cc1cncn1C (configuration not stated)	inactive
NCC(CC(=O)O)c1ccc(Cl)cc1 (configuration not stated)	inactive
COc1ccc(Cc2nccc3cc(OC)c(OC)cc23)cc1OC	inactive

System: not listed separately
Experiment: qHTS Assay for Identification of Small Molecule Antagonists for NFkB Signaling Pathway (AID 895; active means well fitted inhibition curve with a large enough effect in the signal ratio, with a control signal flat, not every such curve was filed as active; the % refers to the signal ratio; further: potency means the concentration at half of the fitted maximal effect)
Settings: NFkB beta-lactamase reporter cells, FRET ratio 460/530; series mostly up to 38.3 µM
Procedure, shortened: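 ME-180 NFkB-bla cells (beta-lactamase under NFkB response element), plated overnight, treated with compound then 10 pM TNF alpha (about EC50) for 5 hrs at 37 C. LiveBLAzer FRET read at 460/530 nm emission, 405 nm excitation.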

Structure (SMILES)	Potency
N[C@@H]1C[C@H]1c1ccccc1	inactive
Cc1ccc(S(=O)(=O)N[C@@H](CCCCN)C(=O)CCl)cc1	11.2 µM (active)
O=c1c(O)c(-c2ccc(O)c(O)c2)oc2cc(O)cc(O)c12	5.62 µM (active)
NCC(CC(=O)O)c1ccc(Cl)cc1 (configuration not stated)	5.62 µM (active)
CN1C[C@H](CNC(=O)OCc2ccccc2)C[C@@H]2c3cccc4c3c(cn4C)C[C@H]21	inactive
CCCN1CCC[C@@H]2Cc3nc(N)ncc3C[C@H]21	inactive

Molecular target: Cytochrome P450 2C19 (Homo sapiens) (UniProt P33261)
Experiment: qHTS Assay for Inhibitors and Substrates of Cytochrome P450 2C19 (AID 899); further: nearly all actives have a fitted effect of over 60% in size; further: potency means the concentration at half of the fitted maximal effect
Settings: recombinant CYP2C19, luciferin-H EGE luminescence; series mostly up to 57.1 µM
Procedure, shortened: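 5 nM human CYP2C19 with 10uM Luciferin-H EGE (at KM) in 50mM KPO4, compound preincubated 10 min at 37C, then NADPH regeneration for 60 min at 37C. Luciferin read by luminescence after detection reagent; normalized to 57uM ketoconazole as full inhibition.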

Chain of Cytochrome P450 2C19 (Homo sapiens) (P33261 whole entry, looked up): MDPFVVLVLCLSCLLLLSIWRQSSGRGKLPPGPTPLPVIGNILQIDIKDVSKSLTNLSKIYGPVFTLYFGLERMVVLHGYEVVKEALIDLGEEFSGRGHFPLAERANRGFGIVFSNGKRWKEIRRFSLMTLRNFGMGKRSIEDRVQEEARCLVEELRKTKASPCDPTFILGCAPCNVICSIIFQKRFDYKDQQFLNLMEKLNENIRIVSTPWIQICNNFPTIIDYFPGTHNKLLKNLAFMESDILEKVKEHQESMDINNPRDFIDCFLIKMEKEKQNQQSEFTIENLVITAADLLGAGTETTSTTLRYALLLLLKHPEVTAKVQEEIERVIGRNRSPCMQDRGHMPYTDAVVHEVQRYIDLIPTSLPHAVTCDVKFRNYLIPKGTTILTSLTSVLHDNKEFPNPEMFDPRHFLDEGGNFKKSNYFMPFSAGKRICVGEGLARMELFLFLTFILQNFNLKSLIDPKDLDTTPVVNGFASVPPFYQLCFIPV

Structure (SMILES)	Potency
CCCN(CCC)CCc1cccc2c1CC(=O)N2	inactive
C=C(C)[C@H]1Cc2c(ccc3c2O[C@@H]2COc4cc(OC)c(OC)cc4[C@@H]2C3=O)O1	1 µM (active)
O=[N+]([O-])c1cc([As](=O)(O)O)ccc1O	inactive
CC(C)C(=O)Nc1ccc([N+](=O)[O-])c(C(F)(F)F)c1	inactive
c1ccc(C2CC2)c(OCC2=NCCN2)c1	inactive
CCOC(=O)c1ncn2c1CN(C)C(=O)c1cc(F)ccc1-2	1.58 µM (active)
COc1ccc(Cc2nccc3cc(OC)c(OC)cc23)cc1OC	5.01 µM (active)
